From PubChem
This excerpt belongs to a sample that is enriched for hits.
SF1 inhibitor – inhibitors of human SF-1, primary screen, cell-based, CHO-K1, Gal4-SF-1 LBD, luciferase luminescence. AID 525, 2006. inhibition, % at 10 µM. Steroidogenic factor 1 (Homo sapiens), Q13285. 0.55% of 65,000 active. CHO-K1 Gal4-SF-1 LBD luciferase reporter;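 active = inhibition above the mean inhibition of all tested compounds plus 3 SD, cut at about 48% in these data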
Target sequence (Q13285 whole entry, looked up, the tested form may be a part): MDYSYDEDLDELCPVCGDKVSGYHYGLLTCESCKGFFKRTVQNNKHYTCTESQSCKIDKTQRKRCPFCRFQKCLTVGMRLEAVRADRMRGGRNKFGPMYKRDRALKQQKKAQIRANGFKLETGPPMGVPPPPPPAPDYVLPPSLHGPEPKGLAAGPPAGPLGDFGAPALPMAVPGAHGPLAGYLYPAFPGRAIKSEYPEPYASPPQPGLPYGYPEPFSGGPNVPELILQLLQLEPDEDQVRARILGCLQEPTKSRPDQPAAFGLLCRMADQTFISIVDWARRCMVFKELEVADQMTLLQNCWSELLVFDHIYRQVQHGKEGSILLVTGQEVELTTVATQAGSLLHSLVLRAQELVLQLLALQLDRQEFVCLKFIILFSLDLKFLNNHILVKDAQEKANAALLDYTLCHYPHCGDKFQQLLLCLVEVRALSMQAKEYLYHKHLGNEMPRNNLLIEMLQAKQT
Numbers stand for hits; - = inactive.

SMILES	SF1 inhibitor
COc1ccccc1OCCCn1cc(C(=O)c2ccco2)c2ccccc21	-
O=c1[nH]c(=O)n(CCc2ccc(F)cc2)c(O)c1C=NCCCN1CCOCC1	-
CCn1nc(-c2ccccc2)nc2c(=O)n(C)c(=O)nc1-2	95
COc1ccc2c(c1)c(C(=O)O)c(C)n2CC(C)C	-
O=C(CN1C(=O)CN=C(c2ccccc2)c2ccccc21)NCc1ccco1	-
O=C(CN1CCCC1=O)N1CCOCC1	-
COC(=O)CC1NC2CCCCC2NC1=O (centres undefined)	-
O=c1cccc2n1CC1CC2CN(C(c2cccc(F)c2)c2sc3ncnn3c2O)C1 (centres undefined)	-
Cc1cccc(NC(=O)CSc2nnc([C@@H](N)Cc3c[nH]c4ccccc34)o2)c1C	-
CCOC(=O)C1=C(C)OC(N)=C(C(=O)OCC)C12C(=O)Nc1ccc(Br)cc12 (centres undefined)	-
C[C@H]1CCC/C=C/C2C[C@H](O)CC2[C@H](O)/C=C/C(=O)O1 (some centres undefined)	80
COc1cc(CN2CCN(c3cc(C)ccc3C)CC2)ccc1O	67
O=c1[nH]c(=O)n(C2CCCCC2)c(O)c1C=NCCCn1ccnc1	-
Cc1ccc(-n2c(O)c(C=NC3CCCC3)c(=O)[nH]c2=O)c(C)c1	-
Nc1ccccc1N=Cc1c(O)n(CCC2=CCCCC2)c(=O)[nH]c1=O	-
